# Assay outcomes as filed in PubChem BioAssay.
# This is a sample that favours compounds with a hit; in the whole collection about 4.2% have one here.
# DAX1 inh: DAX1 (NR0B1) inhibition, primary screen. HEK293T StAR-luciferase reporter, SF-1/DAX-1 repression relief. inhibition, % at 6.8 µM. 1.1% of 370,000 active. AID 652010;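 active = inhibition above the mean over all tested compounds plus 3 SD, cut at about 3.6% in these data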;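 note: higher inhibition means more luminescence from relief of DAX-1 repression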
# hcDAF-12 act: activators of H. contortus DAF-12 nuclear receptor; HEK293 hcDAF-12 lit1-tk-luc reporter, luminescence; 0% DMSO, 100% Δ7-dafachronic acid; activation, % at 6.8 µM; 1.4% of 370,000 active; AID 652067;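 active = activation above the mean of all tested compounds plus 3 SD, cut at about 5.5% in these data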
# hgDAF-12 ag: activates the H. glycines DAF-12 receptor ligand-binding domain; HEK293 GAL4-hgDAF12 UAS-luciferase reporter, agonist luminescence; normalized to butyrate control; activation, % at 6.8 µM; 1.8% of 370,000 active;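 active = activation above a cutoff set at the mean of all screened compounds plus 3 SD, cut at about 10% in these data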
# SMARCA2 act: activators of SMARCA2 function; 1% of 370,000 active; AID 652017; MG213 cells, MMTV-luciferase reporter, dexamethasone, overnight; activation, % at 9.1 µM; in the data active = activation above about 7.8%
# ssDAF12 agonist: S. stercoralis DAF-12 activation, primary screen | AID 652126 | HEK293 ssDAF-12/GRIP1 lit1-tk-luc reporter, luminescence; % of 3 µM dafachronic acid response | 1% of 370,000 active | activation, % at 6.8 µM;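 active = activation above the mean over all tested compounds plus 3 SD, cut at about 0.9% in these data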
# SMARCA2 conf: SMARCA2 activation, confirmation screen. shares compounds with SMARCA2 act. MG213 cells, MMTV-luciferase with dexamethasone, luminescence, overnight; MG213 cells expressing E1A, Rb sequestered; DMSO wells 0%, reference activator 100%. activation, % at 9.1 µM. 30% of 3,500 active. AID 652260;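 active = activation above its plate's cutoff, the mean activation of tested wells plus 3 SD, cut at about 7.9% in these data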
# GAL4-VP16 Luc: GAL4-VP16 reporter activation counter-screen. 41% of 3,500 active. activation, % at 9.1 µM. shares compounds with SMARCA2 act. HEK293 GAL4-VP16 pG5luc reporter, luciferase luminescence; scaled: DMSO wells 0%, SAHA wells 100%;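 active = activation above the solvent-only control well mean plus 3 SD, averaged across control plates, cut at about 5.2% in these data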
# Hits are given with their value; 0 = inactive; - = no result given.
SMILES,DAX1 inh,hcDAF-12 act,hgDAF-12 ag,SMARCA2 act,ssDAF12 agonist,SMARCA2 conf,GAL4-VP16 Luc
Cn1c2ccccc2c2nnc(SCCN3CCOCC3)nc21,0,6.3,0,10,0,0,0
C=CCSc1nnc2c(n1)[nH]c1c(C)cccc12,0,0,0,0,0,-,-
NS(=O)(=O)c1ccc2nc(NC(=O)c3ccc(Br)o3)sc2c1,0,0,0,8.3,0,0,0
CCNC(=O)c1cc2c(c(-c3cccc(-c4ccccc4F)c3)n1)[C@H](CCO)N(C(=O)CC)C2,0,0,0,0,0,-,-
COc1ccc(NC(=O)Nc2cccs2)cc1OC,0,0,0,0,0,-,-
CN1CCN(c2ccc3c(c2)Oc2ccccc2CN(Cc2cn(Cc4ccc(C(F)(F)F)cc4)nn2)S3(=O)=O)CC1,0,0,0,0,0,-,-
Cc1ccnc(N2C(=O)c3cccc4c([N+](=O)[O-])ccc(c34)C2=O)c1,0,0,0,9.9,0,0,0
O=Cc1ccc2noc(-c3ccc(Cl)cc3)c2c1,0,6.5,0,17,0,11,0
CCOC(=O)C1=C(COC(=O)c2cccc(Br)c2)NC(=O)NC1C (stereo unspecified),0,0,0,0,0,-,-
COc1ccc(C2NC(=O)CS2)cc1OC (stereo unspecified),0,0,0,0,0,-,-
COc1ccc(Cc2nc3ccc(C(=O)NCc4cc(C)no4)cc3o2)cc1,3.7,0,0,10,0,0,5.7
COc1cc2c(cc1NC(=O)C(C)Sc1nc3ccccc3n1C)oc1ccccc12 (stereo unspecified),0,0,0,0,0,-,-
O=C(COc1ccccc1[N+](=O)[O-])Nc1cccnc1,0,0,0,0,0,-,-
CC(=O)CC[C@@H]1CC[C@]2(CCCN(C(=O)c3ccc4ccccc4n3)C2)O1,0,0,0,0,0,-,-
CN(C)c1cccc(/C=C2\CC3(OC(=O)c4ccc(F)cc4)CCCN2C3)c1 (stereo unspecified),0,0,0,0,0,-,-
CCOC(=O)c1cccc(NC(=O)c2cncc(Br)c2)c1,0,0,0,9.0,0,0,0
Oc1ccccc1C=NN1CCCCCC1,0,0,0,0,0,-,-
Cc1ccccc1N=Nc1c(C)[nH]n(C(N)=S)c1=O,0,0,0,14.5,0,0,0
c1ccc2c(NCCCN3CCOCC3)c3ccccc3nc2c1,0,0,0,15,0,28,0
O=[N+]([O-])c1cccnc1Oc1ccccc1F,0,0,0,9.6,0,0,0
COCc1ccc(C(=O)N(C)CC2CCCN(CCc3ccc(OC)cc3)C2)o1 (stereo unspecified),4.5,0,0,9.8,0,0,0
Cc1ccc(F)cc1C(=O)N1CCCCC1c1cc(C(=O)NCc2ccccc2)no1 (stereo unspecified),0,0,0,0,0,-,-
CN(C)C(=O)CSc1cccc2cccnc12,0,0,0,12,0,0,0
Cc1ccnc(NC(=O)c2ccc(S(=O)(=O)N3CCCCC3)cc2)c1,0,0,0,0,0,-,-
CC(=O)c1ccc(NC(=O)c2ccc([N+](=O)[O-])o2)cc1,0,0,0,9.4,0,19,0
SMILES,DAX1 inh,hcDAF-12 act,hgDAF-12 ag,SMARCA2 act,ssDAF12 agonist,SMARCA2 conf,GAL4-VP16 Luc
CCn1c(O)c(N=Nc2ccc(Cl)c(C(=O)O)c2)c2ccccc21,0,0,0,11,0,0,0
COC(=O)c1ccc2nc(-c3ccc(Cl)cc3)c(Cc3ccccc3OC)n2c1,0,0,0,0,0,-,-
CCCNC(=O)Cn1c2ccccc2c2nc(=O)cc(C)n21,0,0,0,0,0,-,-
O=C1/C(=C/c2cccs2)Cc2ccccc21,0,0,0,9.6,0,8.3,0
Nc1cc(=O)[nH]c(SCc2nnnn2-c2ccc(Cl)cc2)n1,0,0,0,9.4,0,0,0
O=C(O)c1ccc(C[n+]2c(-c3ccccc3)csc2Nc2ccccc2)cc1,0,0,0,10,0,0,0
CCCc1cc(C(=O)Nc2ccc(F)c(Cl)c2)no1,0,0,0,0,0,-,-
CCOC(=O)C1=C(C)N=c2s/c(=C/c3ccc(OCC(=O)O)cc3)c(=O)n2C1c1cc(OC)c(OC)c(OC)c1 (stereo unspecified),0,0,0,9.1,0,0,0
Cn1cccc1/C=C1\SC(=Nc2cccc(O)c2)NC1=O,0,0,0,9.9,0,10,11
O=C(COC(=O)Cc1ccc(S(=O)(=O)N2CCOCC2)s1)Nc1ccc([N+](=O)[O-])cc1,0,0,0,0,0,-,-
O=C(NCc1ccccc1)C(C1CC1)n1c(=O)c(-c2ccco2)nc2ccccc21 (stereo unspecified),0,0,0,0,0,-,-
Nc1nc(CN2CCCCCC2)nc(Nc2ccccc2)n1,0,0,0,0,0,-,-
Cc1ccc(NS(=O)(=O)c2ccccc2)c([N+](=O)[O-])c1,0,0,0,0,0,-,-
CS(=O)(=O)c1ccc(C(=O)OCC(=O)NCc2cccs2)cc1[N+](=O)[O-],0,0,0,11.9,0,0,0
COC(=O)c1[nH]c2c(c1C)C(=O)CCC2,0,0,0,0,0,-,-
COc1cccc(CC(NC(C)=O)C(=O)NC2CCN(c3c4c(nc5ncnn35)CCC4)CC2)c1 (stereo unspecified),0,0,0,8.4,0,0,0
C=C(C)C(=O)OC1(C(F)(F)F)Oc2cc(C)ccc2NC1=O (stereo unspecified),0,0,0,21,0,0,0
O=C(Nc1nnc(-c2ccccc2SCc2ccccc2F)s1)Nc1ccccc1F,0,0,0,8.3,0,0,0
N#CC(C#N)=C1SC(=Nc2ccccc2)C(=Nc2ccccc2)N1c1ccccc1,4.5,0,0,14,0,0,0
Cc1nn(-c2ccccc2)c(N)c1-c1ccccc1,0,0,0,11,1.0,8.2,12
Cc1nc2nc(-c3cccs3)cn2nc1C,0,0,0,10,0,11,13
Cc1cc(/C=C(\C#N)C(=O)O)c(C)n1C1CC1,0,0,0,0,0,-,-
O=C(COC(=O)Cc1ccc(S(=O)(=O)N2CCOCC2)s1)Nc1ccccc1,0,0,0,8.1,0,0,0
COC(=O)[C@]12C[C@H](CC(=O)NCCCN3CCCC3=O)C(=O)N(CCc3ccc(OC)c(OC)c3)C1=C[C@H](C(C)C)O[C@@H]2C1CC1,0,0,0,0,0,-,-
Fc1cccc(Cl)c1CN1CCN(c2ncc(Cc3ccccc3)cn2)CC1,0,0,0,0,0,-,-
N=c1c2c(-c3ccccc3)c(-c3ccccc3)n(Cc3ccccc3)c2ncn1CCO,0,0,0,8.7,0,0,0
